Source: PubChem BioAssay (NCATS)
Results filed as inconclusive are left out. Activity calls are given as the source filed them. Unless noted, calls come from the whole dose curve; as a rule, active = well fitted curve in the direction sought with a large enough effect; inconclusive = small, poorly fitted or top-dose-only effect, or another doubt; inactive = no such curve, though single readings can be large; an effect the other way counts as inactive or inconclusive.

Key:
[1] = qHTS for Inhibitors of Plasmodium falciparum (DD2) proliferation (AID 504314); note: potency is the fitted concentration of half-maximal effect;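 for activity, negative = inhibition: parasite DNA measured by SYBR Green fluorescence after red cell lysis; plate controls were DMSO vehicle for no effect and artemisinin wells for full effect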
Procedure, shortened: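 Infected RBCs, 0.3% parasitemia, 2.5% Hct; compound 72 h, 37C/5% CO2; lyse + SYBR Green I, RT overnight, dark; read ex485/em535; normalize to DMSO and artemisinin 0.29 uM.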

[2] = qHTS for Inhibitors of Plasmodium falciparum (GB4) proliferation (AID 504315); note: nearly all actives have a fitted effect of over 50% in size; note: potency is the fitted concentration of half-maximal effect
Procedure, shortened: (§1)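 Erythrocytes infected with P. falciparum line (0.3% parasitemia, 2.5% hematocrit final) incubated with compounds 72 h at 37 °C, 5% CO2; SYBR Green lysis buffer added, fluorescence read next day. Normalized to 0.29 uM artemisinin and DMSO.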

[3] = qHTS for Inhibitors of Plasmodium falciparum (7G8) proliferation (AID 504316); note: nearly all actives have a fitted effect of over 65% in size; note: potency is the fitted concentration of half-maximal effect
Procedure, shortened: as §1

[4] = qHTS for Inhibitors of Plasmodium falciparum (HB3) proliferation (AID 504318); note: nearly all actives have a fitted effect of over 60% in size; note: potency is the fitted concentration of half-maximal effect
Procedure, shortened: as §1

[5] = molecular target: Atrial natriuretic peptide receptor 1 (Homo sapiens) (UniProt P16066); experiment: Natriuretic polypeptide receptor (hNpr1) antagonism - Pilot CMLD screen (AID 1347052; calls by dose curve;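 note: HEK293 cells with hNpr1 stimulated by hNppA peptide at 0.1 nM; cGMP level read as GloSensor luciferase luminescence after agonist stimulation; series mostly up to about 9.2 µM; % is set by controls: 0 for no effect and ±100 for the full control effect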)
Chain of Atrial natriuretic peptide receptor 1 (Homo sapiens) (P16066 whole entry, looked up): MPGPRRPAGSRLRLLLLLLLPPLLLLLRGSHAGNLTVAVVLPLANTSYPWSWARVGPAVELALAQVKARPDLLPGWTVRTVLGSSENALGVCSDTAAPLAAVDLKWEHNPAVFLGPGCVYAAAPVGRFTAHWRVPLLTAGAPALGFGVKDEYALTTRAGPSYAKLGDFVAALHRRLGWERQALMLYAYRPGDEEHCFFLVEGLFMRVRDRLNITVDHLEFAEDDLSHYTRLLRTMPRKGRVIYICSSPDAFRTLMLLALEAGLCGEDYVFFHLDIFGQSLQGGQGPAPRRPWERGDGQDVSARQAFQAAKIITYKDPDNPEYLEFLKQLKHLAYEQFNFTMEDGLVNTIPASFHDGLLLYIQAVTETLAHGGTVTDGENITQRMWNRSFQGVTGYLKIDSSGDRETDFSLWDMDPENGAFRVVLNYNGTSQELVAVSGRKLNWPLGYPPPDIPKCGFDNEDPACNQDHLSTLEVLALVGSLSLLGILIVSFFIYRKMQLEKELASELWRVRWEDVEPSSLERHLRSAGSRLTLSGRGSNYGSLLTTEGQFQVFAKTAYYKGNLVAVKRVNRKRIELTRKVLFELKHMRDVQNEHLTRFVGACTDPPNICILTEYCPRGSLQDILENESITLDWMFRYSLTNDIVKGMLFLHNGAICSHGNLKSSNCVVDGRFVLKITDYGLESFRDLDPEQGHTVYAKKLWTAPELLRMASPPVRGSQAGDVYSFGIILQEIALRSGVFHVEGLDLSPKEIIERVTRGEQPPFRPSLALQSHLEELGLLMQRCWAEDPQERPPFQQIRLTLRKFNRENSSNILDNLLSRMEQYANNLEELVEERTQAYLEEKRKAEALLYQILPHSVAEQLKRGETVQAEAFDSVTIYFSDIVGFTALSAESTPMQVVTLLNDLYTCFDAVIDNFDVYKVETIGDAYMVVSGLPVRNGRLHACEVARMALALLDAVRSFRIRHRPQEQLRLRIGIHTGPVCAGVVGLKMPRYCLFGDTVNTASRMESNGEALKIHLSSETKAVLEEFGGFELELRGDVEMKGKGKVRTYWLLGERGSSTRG

[6] = qHTS for Inhibitors of Plasmodium falciparum (CP250) proliferation (AID 504320);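 note: plate controls were DMSO vehicle for no effect and 0.29 µM artemisinin control for full effect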
Procedure, shortened: as §1

COC(=O)CC=C[C@@H](C)[C@@H](C=NO[C@H](C)c1cn([C@@H]2COC[C@@H]2O)nn1)N[S+](=O)([O-])c1ccc(C)cc1
inactive: Potency [1] | Potency [2] | Potency [3] | Potency [4] | Potency [5]

C=C(C#CCCO)CCN1C=C(C(=O)OCC)C(c2ccccc2)NC1=O (configuration not stated)
inactive: Potency [1] | Potency [2] | Potency [3] | Potency [4] | Potency [5]

COC[C@@H](OC(C)=O)[C@H]1OCc2ccccc2[C@H]1C=Cc1ccccc1
inactive: Potency [1] | Potency [2] | Potency [3] | Potency [4] | Potency [5]

COC(=O)[C@H](Cc1ccccc1)NC(=O)O[C@@H]1C(=O)c2cc(OC)ccc2O[C@H]1c1ccc(OC)c(Br)c1
inactive: Potency [1] | Potency [2] | Potency [3] | Potency [4] | Potency [5]

CC(C)CON=C1C[C@@H](O)[C@@H](O)[C@@H]2[C@H]3C(=O)N(C[C@@H]4CCCO4)C(=O)[C@@H]3CC[C@H]12
inactive: Potency [1] | Potency [2] | Potency [3] | Potency [4] | Potency [5]

C=CCOC(=O)N[C@H](C(C(=O)OC)=C(C)NCc1ccccc1)c1cccc(OC)c1
inactive: Potency [1] | Potency [2] | Potency [3] | Potency [4] | Potency [5]

O=C1C2=C(C(=O)c3ccccc31)[C@H]1O[C@](CCCCN3C(=O)c4ccccc4C3=O)(Cc3c1ccc1ccccc31)O2
inactive: Potency [5]
active: Potency [1] 1.5 µM | Potency [2] 1.69 µM | Potency [3] 0.953 µM | Potency [4] 0.757 µM

COC(=O)CCCC1=CC2=CC(=O)C(C)(OC(=O)c3cccs3)C(=O)C2=CN1C1CC1 (configuration not stated)
inactive: Potency [1] | Potency [2] | Potency [3] | Potency [4] | Potency [6] | Potency [5]

OC[C@H]1O[C@H](c2ccccc2)C=C[C@H]1OCc1cccc(Br)c1
inactive: Potency [1] | Potency [2] | Potency [3] | Potency [4] | Potency [5]

COCC=CC1=CC2=CC(=O)C(C)(OC(=O)c3cnc4ccccc4n3)C(=O)C2=CN1CCCCO (configuration not stated)
inactive: Potency [1] | Potency [2] | Potency [3] | Potency [4] | Potency [5]

COc1ccc(OC)c(-c2ccccc2C=NNS(=O)(=O)c2ccc(C)cc2)c1
inactive: Potency [1] | Potency [2] | Potency [3] | Potency [4] | Potency [5]

O=P1(O)Oc2c(c(-c3ccccc3)cc3ccc4ccccc4c23)-c2c(-c3ccccc3)cc3ccc4ccccc4c3c2O1
inactive: Potency [1] | Potency [2] | Potency [3] | Potency [4] | Potency [5]

CC(CCN1CCCCc2nc(C)c(C)cc21)=NOC[C@@H](O)[C@H]1O[C@@H]2OC(C)(C)O[C@H]2[C@@H]1O
inactive: Potency [1] | Potency [2] | Potency [3] | Potency [4] | Potency [6] | Potency [5]

COc1ccc([C@]23Cc4c(ccc5ccccc45)[C@H](O2)c2c(cc(-c4ccccc4)oc2=O)O3)cc1
inactive: Potency [1] | Potency [2] | Potency [3] | Potency [4] | Potency [6] | Potency [5]

CC(CCN1CCCCc2nc(C)c(C)cc21)=NO[C@@H](C)CN1CCCCc2nc(C)c(C)cc21
inactive: Potency [1] | Potency [2] | Potency [3] | Potency [4] | Potency [5]

CC(C)=NOCc1ccc(-c2cn([C@@H]3COC[C@@H]3O)nn2)cc1
inactive: Potency [1] | Potency [2] | Potency [3] | Potency [4] | Potency [5]

CCN(CCNC(=O)[C@H]1C=C(OC)C(=O)C[C@@H]2c3ccccc3C[C@]12C)C(C)=O
inactive: Potency [1] | Potency [2] | Potency [3] | Potency [4] | Potency [6] | Potency [5]

OC[C@@H](O)[C@@H](O)CCc1ccccc1
inactive: Potency [1] | Potency [2] | Potency [3] | Potency [4] | Potency [6] | Potency [5]

C=CCN1c2ccccc2[C@]23CCC(=O)N(CC4CC4)C2=NC(C(=O)OC)=C(C(=O)OC)[C@H]13
inactive: Potency [1] | Potency [2] | Potency [3] | Potency [4] | Potency [5]

CCOC(=O)NN=C1C[C@@H](O)[C@@H](O)[C@@H]2[C@H]3C(=O)N(C[C@@H]4CCCO4)C(=O)[C@@H]3CC[C@H]12
inactive: Potency [1] | Potency [2] | Potency [3] | Potency [4] | Potency [5]

COc1ccc2c(c1)C(=O)[C@@H](OC(=O)Nc1cc(OC)c(OC)c(OC)c1)[C@H](c1ccc(OC)c(Br)c1)O2
inactive: Potency [1] | Potency [2] | Potency [3] | Potency [4] | Potency [6] | Potency [5]

CC(C)[C@@H](OCc1ccccc1)[C@H](C)C=NO[C@H](C)c1cn([C@H](CO)Cc2ccccc2)nn1
inactive: Potency [1] | Potency [2] | Potency [3] | Potency [4] | Potency [5]

C=C(CCN1C=C(C(=O)OCC)C(c2ccccc2)NC1=O)OC (configuration not stated)
inactive: Potency [1] | Potency [2] | Potency [3] | Potency [4] | Potency [6] | Potency [5]

CCN1C(=O)N[C@@H](c2ccccc2)[C@@H](C(=O)OC)[C@H]1C
inactive: Potency [1] | Potency [2] | Potency [3] | Potency [4] | Potency [5]

COc1ccc2c(c1)O[C@@H](c1ccc3c(c1)OCO3)[C@H](OC(=O)N[C@H](C)C1CCCCC1)C2=O
inactive: Potency [1] | Potency [2] | Potency [3] | Potency [4] | Potency [6] | Potency [5]

C=C(C)C(O)C=Cc1ccc(Br)cc1 (configuration not stated)
inactive: Potency [1] | Potency [2] | Potency [3] | Potency [4] | Potency [6] | Potency [5]

COC(=O)CC=C[C@H](C)[C@H](Cc1ccccc1Br)OC
inactive: Potency [1] | Potency [2] | Potency [3] | Potency [4] | Potency [6] | Potency [5]

CCCCCCCC#Cc1ccccc1C=NS(=O)c1ccc(C)cc1 (configuration not stated)
inactive: Potency [1] | Potency [2] | Potency [3] | Potency [4] | Potency [6] | Potency [5]

C=CCNC(=O)N1CCc2nc(-c3ccccc3)c3c(c2C1)CO[C@@H](C)C3
inactive: activity, negative = inhibition [1] -1.14% [at 1.12 µM] | Potency [2] | Potency [3] | Potency [4] | Potency [5]

CC(C)=CCCC(C)=CCON=C1C[C@@H](O)[C@@H](O)[C@@H]2[C@H]3C(=O)N(C[C@@H]4CCCO4)C(=O)[C@@H]3CC[C@H]12
inactive: Potency [1] | Potency [2] | Potency [3] | Potency [4] | Potency [6] | Potency [5]
